# According to ChEMBL document CHEMBL3988442, “University of Dundee, Small-Polar-MMV Screening Library” (2021):
# Target: T1, Aspartate--tRNA(Asp/Asn) ligase (Mycobacterium tuberculosis (strain ATCC 25618 / H37Rv)) (UniProt P9WFW3)
# T1 sequence (whole entry): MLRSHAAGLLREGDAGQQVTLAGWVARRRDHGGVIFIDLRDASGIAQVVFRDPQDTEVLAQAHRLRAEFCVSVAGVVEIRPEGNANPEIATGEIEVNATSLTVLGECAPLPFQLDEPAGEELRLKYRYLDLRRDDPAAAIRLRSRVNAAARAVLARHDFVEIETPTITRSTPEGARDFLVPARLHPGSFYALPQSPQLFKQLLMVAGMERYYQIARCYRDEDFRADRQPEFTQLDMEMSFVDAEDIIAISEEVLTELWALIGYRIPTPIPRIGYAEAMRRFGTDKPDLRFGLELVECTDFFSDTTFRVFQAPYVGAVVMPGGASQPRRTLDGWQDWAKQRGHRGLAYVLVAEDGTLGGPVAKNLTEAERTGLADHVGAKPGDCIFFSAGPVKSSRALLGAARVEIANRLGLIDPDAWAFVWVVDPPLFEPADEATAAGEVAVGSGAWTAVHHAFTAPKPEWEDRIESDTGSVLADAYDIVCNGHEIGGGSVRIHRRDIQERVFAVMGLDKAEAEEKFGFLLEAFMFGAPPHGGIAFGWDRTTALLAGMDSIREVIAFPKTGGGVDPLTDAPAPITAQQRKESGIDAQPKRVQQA
# Experiment: Assay for Asp RNA synthetase-1 from Mycobacterium tuberculosis
# Assay type: functional
# Set-up: scale not given: in the data most compounds retested in dose-response had high values
# Details: 30 µM
row,Structure (SMILES),Percent Effect [%]
1,COCc1noc(-c2ccc(N3CCCCC3CO)nc2)n1 (stereo not given),-2.46
2,CC(=O)c1ccc(N2CCC(CO)(CCOc3ccccc3)CC2)nc1,0.327
3,Cc1cc(C)n(CCCNC(=O)C(C)NC(=O)c2ccccc2Cl)n1 (stereo not given),1.92
4,COCC1CN(Cc2ccc(C)o2)Cc2cn(C)nc21 (stereo not given),11.7
5,CC(=O)Nc1nc(C2CCN(CC(N)=O)CC2)cs1,-7.79
6,CCc1nnc2n1CCN(C(=O)COCCc1ccccc1)C2,3.29
7,CN1C[C@H]2CCN(C(=O)NC3CCCC3)CC[C@H]2S1(=O)=O,2.12
8,Cc1ccc(N2CCCC(NCC(=O)NC3CCOCC3)C2)nn1 (stereo not given),5.08
9,Cc1cc(C)c(CNC(=O)NCC2CCCO2)c(=O)[nH]1 (stereo not given),-3.97
10,O=C(NCC(O)c1cccs1)c1cccc(Cl)c1 (stereo not given),-5.75
11,CC(C)CN1C(=O)C2(CCN(Cc3nccs3)C2)c2ccccc21 (stereo not given),-0.662
12,COC(=O)C1CCN(c2cncc(-n3nc(C)cc3C)n2)CC1,8.26
13,CC(C)NS(=O)(=O)c1cc(C(=O)O)cc(-c2ccc(CN(C)C)cc2)c1,-3.46
14,Cn1ncc2c(NCCOc3ccc(F)cc3)nc(C3CCCC3)nc21,2.47
15,CCc1nc(C)c(C(=O)NCCNc2ncccn2)s1,0.562
16,O=C(Cc1ccc2c(c1)CCC2)NCCNc1ncccn1,-1.71
17,Cc1nccc(CNC(=O)NCCOc2ccc(F)c(F)c2)n1,-2.26
18,CC(=O)N1[C@H](Cn2cncn2)C[C@@H]2CN(S(C)(=O)=O)CC[C@@H]21,2.85
19,Cc1cccc(-n2cc(C(=O)N3CCCC(n4cccn4)C3)nn2)c1 (stereo not given),1.99
20,COc1cc(NC(=O)Cn2ccc3sc(C)cc3c2=O)cc(OC)c1,-2.26
